Measurements as given in PubChem BioAssay AID1159580 (chemical genetic matrix, 2015).
“And” between values parts separate entries of the source, which are not always exact repeats. Equal values may be shown once. Among all 5,500 compounds or so, about 2,000 (36%) were called active. Not shown: some 18% with an inconclusive outcome. Cut-off read from the data, not from the text of the source: active = normalized growth mostly below about 0.91 (no sharp cut-off); inconclusive = no clear call, values can overlap the other calls; inactive = mostly above about 0.92. The list shows a part of the results.

Assay: chemical genetic growth profiling, strain panel (AID 1159580);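 note: tested at 20 µM; growth read once vehicle control cultures reached saturation at 30 °C; 1 = growth at the plate median or of vehicle wells; lower values mean less growth of the strain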
Conditions: S. cerevisiae deletion strains, growth OD

Measured: normalized growth

C/C=C(/C)C(=O)O[C@@H]1[C@H](OC(C)=O)[C@@]2(CO)C(CC1(C)C)C1=CCC3[C@@]4(C)CC[C@H](O[C@@H]5O[C@H](C(=O)O)[C@@H](O[C@@H]6O[C@H](CO)[C@@H](O)[C@H](O)[C@H]6O)[C@H](O)[C@H]5O[C@@H]5O[C@H](CO)[C@@H](O)[C@H](O)[C@H]5O)[C@](C)(CO)C4CC[C@@]3(C)[C@]1(C)C[C@H]2O (some centres not stated)
inactive: locus YAL021C, strain ccr4, stronger effect = lower value 1.01 | locus YAL026C, strain drs2, stronger effect = lower value 0.983 | locus YAL030W, strain snc1, stronger effect = lower value 0.987 | locus YBL061C, strain skt5, stronger effect = lower value 0.983 | locus YBR009C, strain hhf1, stronger effect = lower value 0.938 | locus YBR021W, strain FUR4, stronger effect = lower value 0.989 | locus YBR023C, strain chs3, stronger effect = lower value 0.992 | locus YBR171W, strain sec66, stronger effect = lower value 0.996 | locus YBR229C, strain ROT2, stronger effect = lower value 1.01 | locus YBR231C, strain swc5, stronger effect = lower value 0.979 | locus YBR279W, strain paf1, stronger effect = lower value 0.989 | locus YCL011C, strain gbp2, stronger effect = lower value 0.986 | locus YCL016C, strain dcc1, stronger effect = lower value 0.994 | locus YCL029C, strain bik1, stronger effect = lower value 1.03 | locus YCL061C, strain MRC1, stronger effect = lower value 0.981 | locus YCL069W, strain vba3, stronger effect = lower value 0.987 | locus YCR088W, strain abp1, stronger effect = lower value 0.989 | locus YDL005C, strain med2, stronger effect = lower value 0.982 | locus YDL035C, strain GPR1, stronger effect = lower value 1.02 | locus YDL040C, strain nat1, stronger effect = lower value 0.973 | locus YDL074C, strain BRE1, stronger effect = lower value 0.999 | locus YDL101C, strain DUN1, stronger effect = lower value 1.02 | locus YDL185W, strain tfp1, stronger effect = lower value 1.02 | locus YDL192W, strain arf1, stronger effect = lower value 1.02 | locus YDR001C, strain nth1, stronger effect = lower value 0.981 | locus YDR069C, strain doa4, stronger effect = lower value 0.982 | locus YDR101C, strain arx1, stronger effect = lower value 1.01 | locus YDR137W, strain rgp1, stronger effect = lower value 0.975 | locus YDR159W, strain sac3, stronger effect = lower value 0.96 | locus YDR162C, strain NBP2, stronger effect = lower value 1.02 | locus YDR195W, strain ref2 0.929 | locus YDR297W, strain sur2, stronger effect = lower value 0.993 | locus YDR318W, strain mcm21, stronger effect = lower value 1.03 | locus YDR334W, strain swr1, stronger effect = lower value 0.985 | locus YDR335W, strain msn5, stronger effect = lower value 0.989 | locus YDR388W, stronger effect = lower value 1.02 | locus YDR392W, strain spt3, stronger effect = lower value 0.874 | locus YDR502C, strain sam2, stronger effect = lower value 1.02 | locus YEL003W, strain gim4, stronger effect = lower value 0.992 | locus YEL037C, strain rad23, stronger effect = lower value 0.991 | locus YEL061C, strain CIN8 (second series), stronger effect = lower value 0.987 | locus YEL061C, strain CIN8, stronger effect = lower value 1.01 | locus YER015W, strain faa2, stronger effect = lower value 0.983 | locus YER016W, strain bim1, stronger effect = lower value 0.991 | locus YER110C, stronger effect = lower value 1.03 | locus YER111C, strain swi4, stronger effect = lower value 0.968 | locus YER155C, strain BEM2 (second series), stronger effect = lower value 0.997 | locus YER155C, strain BEM2, stronger effect = lower value 0.999 | locus YER167W, strain BCK2, stronger effect = lower value 1.01 | locus YFR010W, strain ubp6, stronger effect = lower value 0.991 | locus YGL078C, strain dbp3, stronger effect = lower value 1.02 | locus YGL086W, strain mad1, stronger effect = lower value 1.03 | locus YGL167C, strain pmr1, stronger effect = lower value 0.987 | locus YGL173C, strain kem1, stronger effect = lower value 0.966 | locus YGL227W, strain vid30, stronger effect = lower value 0.982 | locus YGL240W, strain doc1, stronger effect = lower value 0.97 | locus YGL248W, strain PDE1, stronger effect = lower value 1.01 | locus YGL253W, strain hxk2, stronger effect = lower value 0.974 | locus YGR135W, strain pre9, stronger effect = lower value 1.01 | locus YGR252W, strain gcn5, stronger effect = lower value 0.965 | locus YHR013C, strain ard1, stronger effect = lower value 0.965 | locus YHR027C, strain rpn1, stronger effect = lower value 0.992 | locus YHR030C, strain SLT2, stronger effect = lower value 1.01 and 0.987 | locus YHR079C, strain IRE1 (second series), stronger effect = lower value 1.03 | locus YHR079C, strain IRE1, stronger effect = lower value 0.972 | locus YHR094C, strain hxt1, stronger effect = lower value 1.03 | locus YHR129C, strain ARP1, stronger effect = lower value 1.01 | locus YHR142W, strain chs7, stronger effect = lower value 1.01 | locus YHR200W, strain rpn10, stronger effect = lower value 1.01 | locus YIL066C, strain RNR3, stronger effect = lower value 1.01 | locus YIL073C, strain SPO22, stronger effect = lower value 1.15 | locus YIL125W, strain kgd1, stronger effect = lower value 1.02 | locus YIR030C, strain dcg1, stronger effect = lower value 1.03 | locus YJL092W, strain hpr5, stronger effect = lower value 0.989 | locus YJL095W, strain BCK1 (second series), stronger effect = lower value 0.992 | locus YJL095W, strain BCK1, stronger effect = lower value 1.02 and 0.969 | locus YJL115W, strain asf1, stronger effect = lower value 0.989 | locus YJL129C, strain trk1, stronger effect = lower value 0.984 | locus YJL134W, strain LCB3, stronger effect = lower value 1 | locus YJL154C, strain vps35, stronger effect = lower value 0.987 | locus YJL164C, strain tpk1, stronger effect = lower value 1.01 | locus YJL166W, strain qcr8, stronger effect = lower value 1 | locus YJL168C, strain set2, stronger effect = lower value 1.01 | locus YJL187C, strain SWE1 (second series), stronger effect = lower value 1.02 | locus YJL187C, strain SWE1, stronger effect = lower value 0.996 | locus YJR043C, strain POL32, stronger effect = lower value 0.99 | locus YJR066W, strain TOR1, stronger effect = lower value 1.01
